From PubChem BioAssay (EPA / NIEHS)
Where “and” joins values, the source holds several entries; their conditions need not be identical. Equal entries are not always repeated. Results filed as inconclusive are left out. Some structures have more than one record in an assay (separate samples or runs), and their calls can disagree. Calls of active or inactive are those of the source. Rule for the calls: active = hit-call score of the fitted dose curve at least 0.9, where 1 is the maximum; inconclusive = response in the unintended direction; inactive = score below 0.9.

Experiments:
[1] = molecular target: Estrogen receptor (Homo sapiens) + Estrogen receptor beta (Homo sapiens) (UniProt P03372+Q92731); assay: OT_ER_ERaERb_1440: Odyssey Thera (OT) 24-hour HEK293T Protein-Complementation Assay for Estrogen Receptor-alpha/-beta Homodimer (AID 2283356);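 note: heteromer of ER alpha and ER beta binding domains; hits raise reporter fluorescence and both agonists and antagonists give an increase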
Outline: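 Fragment complementation between ER alpha (310-547) and ER beta (263-489) ligand-binding domains in HEK293T cells; signal read 24 h post-dosing by laser scanning cytometer. Gain of fluorescence relative to DMSO fitted.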

[2] = molecular target: Estrogen receptor beta (Homo sapiens) (UniProt Q92731); assay: OT_ER_ERbERb_0480: Odyssey Thera (OT) 8-hour HEK293T Protein-Complementation Assay for Estrogen Receptor-beta/-beta Homodimer (AID 2283357);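 note: active means signal gain over DMSO baseline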
Outline: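 Fluorescence gain from complemented reporter fragments on ER-beta LBD homodimer in HEK293T was quantified against DMSO controls after 8 h treatment, fixation in 4% formaldehyde and Draq5 staining.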

[3] = molecular target: mouse Estrogen Receptor alpha (Era), Esr1 (gene 13982) (UniProt P19785); assay: NVS_NR_mERa: NovaScreen (NVS) Nuclear Receptor Binding Assay for mouse Estrogen Receptor alpha (Era) (AID 2283378);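 note: hit means loss of bound radioligand signal relative to DMSO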
Outline: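 Filter radiodetection of radioligand displacement from extracted receptor protein, measured 18 h post-dose. Single 25 uM concentration in duplicate initially, with concentration-series follow-up. Binding loss fitted relative to DMSO.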

[4] = molecular target: Nuclear receptor subfamily 1 group I member 2 (Homo sapiens) (UniProt O75469); assay: NVS_NR_hPXR: NovaScreen (NVS) Nuclear Receptor Binding Assay for human Pregnane X Receptor (PXR) (AID 2283365);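 note: a drop in FRET signal versus DMSO baseline means the compound binds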
Outline: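 Human PXR binding measured by TR-FRET in a cell-free format, 2 h exposure. Single-concentration duplicates at 25 uM preceded concentration-response retests of actives; endpoint fitted positively relative to DMSO, loss of signal indicating binding.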

[5] = molecular target: human Peroxisome Proliferator-activated Receptor alpha (PPARa), PPARA (gene 5465) (UniProt Q07869); assay: NVS_NR_hPPARa: NovaScreen (NVS) Nuclear Receptor Binding Assay for human Peroxisome Proliferator-activated Receptor alpha (PPARa) (AID 2283359);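 note: activity means loss of TR-FRET signal versus DMSO baseline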
Outline: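 One-hour incubation, cell-free extracted protein, TR-FRET binding readout; signal loss vs DMSO scored. Screen: 25 uM duplicates, confirmatory dose series for actives.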

[6] = molecular target: human Thyroid Receptor Alpha (TRa), THRA (gene 7067) (UniProt P10827); assay: NVS_NR_hTRa_Antagonist: NovaScreen (NVS) Nuclear Receptor Binding Assay for human Thyroid Receptor Alpha Antagonism (TRa) (AID 2283362);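 note: activity is loss of signal relative to DMSO baseline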
Outline: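 Actives from a duplicate 25 uM single-point screen were retested in concentration series. The cell-free antagonist-format binding assay was read by AlphaLISA chemiluminescence at 1 h, scored as signal loss relative to DMSO.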

[7] = molecular target: Glucocorticoid receptor (Homo sapiens) (UniProt P04150); assay: NVS_NR_hGR: NovaScreen (NVS) Nuclear Receptor Binding Assay for human Glucocorticoid Receptor (GR) (AID 2283363);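 for AC50: activity is loss of specific radioligand binding signal relative to DMSO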
Outline: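 Single-readout cell-free binding: radioligand plus extracted receptor, 16-hour dosing, filter radiodetection; 25 uM duplicate primary, concentration series secondary.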

[8] = molecular target: human Adenosine Transporter (Adot), SLC29A1 (gene 2030) (UniProt Q99808); assay: NVS_TR_hAdoT: NovaScreen (NVS) Transporter Assay for human Adenosine Transporter (Adot) (AID 2283368)
Outline: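 Binding displacement on U937 extracted protein, read 1 h post-dose by filtration and scintillation counting. Primary duplicate test at 25 uM, then singleton concentration series with 50 uM top; DMSO baseline.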

[9] = test system: guinea pig Dopamine Transporter (DAT), gene 100714898; assay: NVS_TR_gDAT: NovaScreen (NVS) Transporter Assay for guinea pig Dopamine Transporter (DAT) (AID 2283369);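 note: active compounds lower bound radioligand signal relative to DMSO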
Outline: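 Radioligand displacement on membranes from guinea pig striatum, 2 h exposure, bound label counted by filtration and scintillation. Tested at 25 uM in duplicate, then actives in concentration series to 50 uM; DMSO as negative control.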

[10] = molecular target: Peroxisome proliferator-activated receptor gamma (Homo sapiens) (UniProt P37231); assay: NVS_NR_hPPARg: NovaScreen (NVS) Nuclear Receptor Binding Assay for human Peroxisome Proliferator-activated Receptor gamma (PPARg) (AID 2283370)
Outline: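 Fluorescence polarization readout of ligand binding to extracted human PPARg, measured at 2 h. Duplicate single-point screen at 25 uM, then concentration-series retesting; activity defined as signal loss versus DMSO.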

[11] = molecular target: human Norepinephrine Transporter (NET), SLC6A2 (gene 6530) (UniProt P23975); assay: NVS_TR_hNET: NovaScreen (NVS) Transporter Assay for human Norepinephrine Transporter (NET) (AID 2283377);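 note: cell-free membrane protein extracted from CHO cells expressing human NET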;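 for AC50: displacement of radioligand from human NET seen as loss of scintillation signal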
Outline: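 In this cell-free binding screen, chemicals at 25 uM (duplicate) compete with a radioligand for CHO-derived human NET over 1 hour, with filter-based radiodetection.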

[12] = molecular target: Retinoic acid receptor alpha (Homo sapiens) (UniProt P10276); assay: NVS_NR_hRAR_Antagonist: NovaScreen (NVS) Nuclear Receptor Binding Assay for human Retinoic Acid Alpha Receptor Antagonism (RAR) (AID 2283358)
Outline: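 Chemicals were first tested in duplicate at 25 uM, then actives in concentration series, in a cell-free TR-FRET antagonist binding format. Measurements were taken 2 hours after dosing and loss of signal was evaluated against DMSO controls.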

PGR (gene 5241) = PGR (gene 5241) (UniProt P06401); assay: NVS_NR_hPR: NovaScreen (NVS) Nuclear Receptor Binding Assay for human Progestron Receptor (PR) (AID 2283360);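 note: active means loss of bound radioligand signal versus DMSO baseline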
Outline: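 Radioligand competition binding on receptor extracted from T47D cells, read by scintillation counting 18 h after dosing. Loss of signal versus DMSO; primary screen in duplicate at 25 uM, actives followed in concentration series.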

[13] = molecular target: guinea pig Sigma Receptor, Non-selective Binding, SIGMAR1 (gene 100135589) (UniProt Q60492); assay: NVS_OR_gSIGMA_NonSelective: NovaScreen (NVS) Nuclear Receptor Binding Assay for guinea pig Sigma Receptor, Non-selective Binding (AID 2283367)
Outline: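 Test chemicals were screened in duplicate at 25 uM, then in concentration series if active, against radioligand binding to guinea pig brain membranes; filtration and scintillation counting at 1 h measured remaining bound ligand.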

[14] = molecular target: human Dopamine Transporter (DAT), SLC6A3 (gene 6531) (UniProt Q01959); assay: NVS_TR_hDAT: NovaScreen (NVS) Transporter Assay for human Dopamine Transporter (DAT) (AID 2283374);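 note: activity means loss of bound radioligand signal relative to DMSO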
Outline: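 Extracted human SLC6A3 protein incubated 1 h with radioligand and test chemical; bound fraction separated on filters and counted. Single 25 uM duplicate screen preceded concentration-response follow-up; positive and negative controls on every plate.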

[15] = molecular target: rat Serotonin Transporter (SERT), Slc6a4 (gene 25553) (UniProt P31652); assay: NVS_TR_rSERT: NovaScreen (NVS) Transporter Assay for rat Serotonin Transporter (SERT) (AID 2283375)
Outline: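 Radioligand binding with competitive displacement on rat forebrain membrane preparations, counted by filtration and scintillation after 1 h. Primary single-point duplicates at 25 uM; active chemicals followed up in concentration-response. DMSO served as baseline.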

[16] = molecular target: rat Androgen Receptor (AR), Ar (gene 24208) (UniProt P15207); assay: NVS_NR_rAR: NovaScreen (NVS) Nuclear Receptor Binding Assay for rat Androgen Receptor (AR) (AID 2283366)
Outline: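 Actives from a duplicate single-concentration (25 uM) primary run went on to concentration series. Displacement of radioligand was counted by filtration and scintillation, 18 h post-dose, using prostate extracts from testosterone-pretreated rats, with DMSO as baseline.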

[17] = molecular target: human Serotonin Transporter (SERT), SLC6A4 (gene 6532) (UniProt P31645); assay: NVS_TR_hSERT: NovaScreen (NVS) Transporter Assay for human Serotonin Transporter (SERT) (AID 2283372)
Outline: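 Human platelet membrane preparation; displacement of radioligand from serotonin transporter measured after 1 h by filtration and scintillation counting. Single 25 uM duplicate screen, then concentration series for actives, with DMSO as negative baseline.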

Measured: AC50

Chain of Estrogen receptor beta (Homo sapiens) (Q92731 whole entry, looked up, the tested form may be a part): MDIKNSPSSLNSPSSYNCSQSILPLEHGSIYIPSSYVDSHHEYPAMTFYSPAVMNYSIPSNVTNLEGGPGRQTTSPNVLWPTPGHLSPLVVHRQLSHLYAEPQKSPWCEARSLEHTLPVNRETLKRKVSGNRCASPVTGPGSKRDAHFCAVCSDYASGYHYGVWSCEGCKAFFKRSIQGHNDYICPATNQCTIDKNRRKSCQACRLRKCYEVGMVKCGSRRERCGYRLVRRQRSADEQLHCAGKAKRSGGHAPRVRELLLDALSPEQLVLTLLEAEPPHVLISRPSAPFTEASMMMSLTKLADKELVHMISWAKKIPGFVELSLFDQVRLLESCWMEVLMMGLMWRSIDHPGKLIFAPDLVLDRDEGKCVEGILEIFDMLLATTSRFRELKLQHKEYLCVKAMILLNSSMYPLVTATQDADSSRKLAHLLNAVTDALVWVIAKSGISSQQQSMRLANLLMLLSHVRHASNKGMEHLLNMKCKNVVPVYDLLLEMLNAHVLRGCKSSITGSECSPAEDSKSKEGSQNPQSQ
Chain of guinea pig Sigma Receptor, Non-selective Binding, SIGMAR1 (gene 100135589) (Q60492 whole entry, looked up): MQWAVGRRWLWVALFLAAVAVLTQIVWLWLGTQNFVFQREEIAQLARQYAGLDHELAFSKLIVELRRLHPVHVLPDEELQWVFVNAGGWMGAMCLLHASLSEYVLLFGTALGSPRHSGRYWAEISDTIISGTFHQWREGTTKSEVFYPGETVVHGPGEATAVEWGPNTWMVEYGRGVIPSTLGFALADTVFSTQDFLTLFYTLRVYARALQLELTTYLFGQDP
Chain of human Thyroid Receptor Alpha (TRa), THRA (gene 7067) (P10827 whole entry, looked up): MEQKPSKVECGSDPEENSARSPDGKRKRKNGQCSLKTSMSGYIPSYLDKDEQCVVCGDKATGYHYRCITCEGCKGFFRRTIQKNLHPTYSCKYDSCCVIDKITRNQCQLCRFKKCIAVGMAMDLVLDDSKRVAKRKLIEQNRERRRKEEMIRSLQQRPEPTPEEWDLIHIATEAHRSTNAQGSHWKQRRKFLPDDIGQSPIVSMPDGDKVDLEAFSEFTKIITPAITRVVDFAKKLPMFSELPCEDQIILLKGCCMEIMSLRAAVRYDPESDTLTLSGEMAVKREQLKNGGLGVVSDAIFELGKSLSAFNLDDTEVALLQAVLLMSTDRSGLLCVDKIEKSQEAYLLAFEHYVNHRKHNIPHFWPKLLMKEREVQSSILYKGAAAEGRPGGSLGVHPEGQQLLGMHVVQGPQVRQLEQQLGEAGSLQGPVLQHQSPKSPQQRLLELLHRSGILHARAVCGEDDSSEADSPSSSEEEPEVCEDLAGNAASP
Chain of Glucocorticoid receptor (Homo sapiens) (P04150 whole entry, looked up): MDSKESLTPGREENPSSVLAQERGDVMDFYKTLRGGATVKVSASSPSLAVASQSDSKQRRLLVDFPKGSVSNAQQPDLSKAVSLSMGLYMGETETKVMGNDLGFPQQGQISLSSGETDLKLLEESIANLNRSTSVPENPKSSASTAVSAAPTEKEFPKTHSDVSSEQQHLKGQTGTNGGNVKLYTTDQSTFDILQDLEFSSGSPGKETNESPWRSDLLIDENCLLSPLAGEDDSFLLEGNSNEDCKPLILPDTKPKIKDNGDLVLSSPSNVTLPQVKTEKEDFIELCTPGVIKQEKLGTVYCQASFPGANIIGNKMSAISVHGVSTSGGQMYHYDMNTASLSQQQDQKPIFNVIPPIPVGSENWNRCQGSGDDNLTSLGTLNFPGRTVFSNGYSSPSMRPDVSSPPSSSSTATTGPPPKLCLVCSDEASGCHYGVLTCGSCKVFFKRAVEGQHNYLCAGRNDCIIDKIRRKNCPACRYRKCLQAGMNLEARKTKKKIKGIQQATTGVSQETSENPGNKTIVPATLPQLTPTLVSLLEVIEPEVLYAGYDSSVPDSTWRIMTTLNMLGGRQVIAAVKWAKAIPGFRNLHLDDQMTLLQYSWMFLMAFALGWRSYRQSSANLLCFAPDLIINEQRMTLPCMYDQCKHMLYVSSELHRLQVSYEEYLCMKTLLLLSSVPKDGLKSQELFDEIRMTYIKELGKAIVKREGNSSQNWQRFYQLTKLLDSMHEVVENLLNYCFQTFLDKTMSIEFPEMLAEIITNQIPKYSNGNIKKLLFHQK
Chain of Peroxisome proliferator-activated receptor gamma (Homo sapiens) (P37231 whole entry, looked up): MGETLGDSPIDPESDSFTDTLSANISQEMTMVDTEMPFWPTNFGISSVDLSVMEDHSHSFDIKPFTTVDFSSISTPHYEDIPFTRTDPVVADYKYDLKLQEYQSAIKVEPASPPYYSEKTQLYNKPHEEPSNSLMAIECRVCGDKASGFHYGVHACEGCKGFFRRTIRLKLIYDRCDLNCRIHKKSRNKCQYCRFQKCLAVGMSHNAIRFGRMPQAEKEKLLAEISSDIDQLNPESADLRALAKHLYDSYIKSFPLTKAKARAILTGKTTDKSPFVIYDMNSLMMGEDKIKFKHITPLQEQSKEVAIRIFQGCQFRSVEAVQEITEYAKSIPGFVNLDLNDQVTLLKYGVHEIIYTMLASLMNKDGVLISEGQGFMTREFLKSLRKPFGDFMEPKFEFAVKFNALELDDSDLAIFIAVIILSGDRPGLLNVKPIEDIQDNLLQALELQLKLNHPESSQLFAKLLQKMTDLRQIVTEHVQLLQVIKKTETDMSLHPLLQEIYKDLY
Chain of Estrogen receptor (Homo sapiens) + Estrogen receptor beta (Homo sapiens) (P03372 whole entry, looked up, the tested form may be a part): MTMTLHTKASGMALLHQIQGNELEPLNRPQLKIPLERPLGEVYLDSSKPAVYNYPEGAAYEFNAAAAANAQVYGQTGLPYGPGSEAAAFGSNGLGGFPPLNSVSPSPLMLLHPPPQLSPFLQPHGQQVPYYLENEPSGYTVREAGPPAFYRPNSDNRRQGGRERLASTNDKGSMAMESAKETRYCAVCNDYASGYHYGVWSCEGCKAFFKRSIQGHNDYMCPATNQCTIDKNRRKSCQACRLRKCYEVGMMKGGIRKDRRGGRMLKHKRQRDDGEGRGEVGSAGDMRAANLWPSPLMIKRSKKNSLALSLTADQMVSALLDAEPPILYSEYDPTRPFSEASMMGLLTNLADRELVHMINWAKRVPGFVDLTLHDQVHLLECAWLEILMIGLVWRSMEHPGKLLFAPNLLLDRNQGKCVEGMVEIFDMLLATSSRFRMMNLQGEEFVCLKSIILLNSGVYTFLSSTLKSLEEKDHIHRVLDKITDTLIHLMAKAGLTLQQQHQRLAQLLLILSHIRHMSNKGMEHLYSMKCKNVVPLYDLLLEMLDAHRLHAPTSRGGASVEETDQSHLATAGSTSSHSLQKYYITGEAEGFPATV
Chain of Estrogen receptor (Homo sapiens) + Estrogen receptor beta (Homo sapiens) (Q92731 whole entry, looked up, the tested form may be a part): as the sequence (Q92731 whole entry, looked up, the tested form may be a part) above
Chain of mouse Estrogen Receptor alpha (Era), Esr1 (gene 13982) (P19785 whole entry, looked up): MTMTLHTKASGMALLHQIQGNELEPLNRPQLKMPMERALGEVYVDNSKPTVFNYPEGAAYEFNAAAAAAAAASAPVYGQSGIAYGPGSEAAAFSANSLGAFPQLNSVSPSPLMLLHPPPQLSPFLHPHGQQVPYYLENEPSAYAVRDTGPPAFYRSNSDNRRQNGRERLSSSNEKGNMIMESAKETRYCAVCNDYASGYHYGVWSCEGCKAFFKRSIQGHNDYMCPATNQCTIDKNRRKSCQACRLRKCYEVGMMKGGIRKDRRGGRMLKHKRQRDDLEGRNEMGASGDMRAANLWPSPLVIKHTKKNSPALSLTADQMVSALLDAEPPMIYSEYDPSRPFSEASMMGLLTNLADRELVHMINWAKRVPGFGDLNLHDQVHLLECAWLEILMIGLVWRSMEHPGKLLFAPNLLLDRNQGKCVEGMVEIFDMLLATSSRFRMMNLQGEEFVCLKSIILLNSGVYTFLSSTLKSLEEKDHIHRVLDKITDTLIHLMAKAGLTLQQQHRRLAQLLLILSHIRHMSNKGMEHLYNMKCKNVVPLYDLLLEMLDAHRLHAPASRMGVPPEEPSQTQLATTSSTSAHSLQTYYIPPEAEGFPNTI
Chain of human Dopamine Transporter (DAT), SLC6A3 (gene 6531) (Q01959 whole entry, looked up): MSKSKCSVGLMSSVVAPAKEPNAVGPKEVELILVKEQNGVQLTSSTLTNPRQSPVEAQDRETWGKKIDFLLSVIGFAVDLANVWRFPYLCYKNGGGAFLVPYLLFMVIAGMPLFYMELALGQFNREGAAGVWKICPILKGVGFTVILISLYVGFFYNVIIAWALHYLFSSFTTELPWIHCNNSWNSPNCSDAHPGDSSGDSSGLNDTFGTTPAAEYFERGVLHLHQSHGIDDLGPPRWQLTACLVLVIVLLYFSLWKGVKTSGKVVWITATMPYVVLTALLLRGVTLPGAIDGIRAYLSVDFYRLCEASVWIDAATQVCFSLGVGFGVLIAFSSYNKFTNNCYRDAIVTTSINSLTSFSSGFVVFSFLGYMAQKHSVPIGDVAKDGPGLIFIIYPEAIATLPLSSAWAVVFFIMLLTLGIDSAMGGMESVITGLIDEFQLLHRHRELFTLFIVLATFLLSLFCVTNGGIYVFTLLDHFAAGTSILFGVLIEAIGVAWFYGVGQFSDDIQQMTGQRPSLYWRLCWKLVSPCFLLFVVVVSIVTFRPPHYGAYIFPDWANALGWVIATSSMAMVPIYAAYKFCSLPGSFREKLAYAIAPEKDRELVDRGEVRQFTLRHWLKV

OCCC(F)(F)C(F)(F)C(F)(F)C(F)(F)C(F)(F)C(F)(F)C(F)(F)C(F)(F)F
inactive: [1] | [2] | [3]

ClC1=C(Cl)C(Cl)(Cl)C(Cl)=C1Cl
inactive: [2]
active: [4] 40.8 µM

CC#C[C@]1(O)CC[C@H]2[C@@H]3CCC4=CC(=O)CCC4=C3[C@@H](c3ccc(N(C)C)cc3)C[C@@]21C
inactive: [5] | [6] | [7] | [4] | [8] | [9] | [10] | [11] | [3]
active: [5] 41.9 µM | [6] 29.9 µM | [10] 9.21 µM | [3] 0.289 µM

CCCCCCCCCCCCCC[N+](C)(C)C
active: [12] 28.3 µM | PGR (gene 5241) 39.3 µM | [7] 6.85 µM and 29.1 µM | [13] 0.558 µM | [14] 4.13 µM | [15] 41.5 µM | [11] 3.12 µM | [3] 14.3 µM

COCC(C)O (configuration not stated)
active: [3] 11.5 µM

OC1CCCCC1
inactive: [3]

CCc1nn(C2CCCCC2)c2cc(C3(C#N)CCC(C(=O)O)CC3)ccc12 (configuration not stated)
inactive: [1] | [2] | [10] | [3]

CCCOc1sc(C(=O)N2CCC(c3cc(CN)ccc3F)CC2)c(C)c1Br
active: [7] 15 µM | [16] 13.6 µM | [13] 1.27 µM | [8] 18.8 µM | [9] 14.4 µM | [14] 1.19 µM | [15] 23.2 µM | [11] 4.18 µM | [3] 5.52 µM
inactive: PGR (gene 5241) | [10]

c1ccc2c(c1)ccc1ccccc12
inactive: [13]

COCC(C)OCC(C)O (configuration not stated)
inactive: [1] | [4] | [10] | [17]

CC[C@H](c1ccc(O)cc1)[C@@H](CC)c1ccc(O)cc1
active: [1] 100 nM [middle of 5 runs] | PGR (gene 5241) 0.431 µM | [9] 3.27 µM | [10] 6.81 µM | [14] 0.461 µM | [3] 1.52 nM and 2.29 nM and 4.85 nM
inactive: [5] | [4] | [16] | [10] | [3]

CCC(C)(C)C1CCC(O)CC1 (configuration not stated)
inactive: [13] | [3]
active: [3] 6.46 µM
